Measurements as given in the OligoGym collection.

These sequences were tested against CYLC1 (assay: pooled miR-30 sensor sort-seq; sequence = guide strand). Details: shRNA.
Also: reference of the scale not given here.

Sequence | sensor-assay potency score (higher = more potent)
TATGGGATCATTACTAGTCTTT | -0.233
TTGACTTCTTGGATTGTTCATT | -0.552
TTGATGGAGGAACTCTACCTGT | -0.867
TTTCTTGGAATCTTTCTTCAAA | -0.0994
TTGATTTATCATTTGTACCTCT | 0.236
TTGGATGACATTCTGAATCCTC | 0.399
TTCTCTTCTACTATTTGCTTGG | -0.0318
TTGCATCCTTTGCATCTCCTGA | -0.744
TTATTCTGTGAGTAATTCCTTA | -0.37
TTTTTCTTAACTTTCTTTGAAT | -0.75
TTTCTTGTCATCTTTCTTGACA | -0.649
TAATTTTTTCTTATCCTTCTTT | 0.0107
TTCAGTATCTGAACCTTTGATT | -0.393
TATCTTTTTGTGAACAATTTTT | -1.47
TTGAATGTAGTCTTTTTGGATG | -0.77
TTGTCATGTCTAGTAACTGTTA | -0.717
TGAATCTTTCTTAGCATCCTTT | -0.674
TTGAATTTGCAGATGTGCCATC | -0.566
TTCATCTTTCTGACTCTCCTTT | 0.625
TTGTTGCATATGAACCTCCTTT | -0.831
TTTATCATTTGTACCTCTCTGG | 0.594
TTTAGTTTTCTCTTCTACTATT | -1.07

The sequences below were run against CYP20A1 in the same assay as above. Details: shRNA.

Sequence | sensor-assay potency score (higher = more potent)
TAAATCGGTCAATTTTTCCTTC | 0.481
TATCATACTGTCTTCTAGGATC | -0.814
TTTATCTAATAATTCTTCTGAA | -0.378
TTTGCAGTTATTATGCAACTGG | -0.736
TTTTGAACTTCTTCAGAGGTGG | 0.0133
TTATCTAATAATTCTTCTGAAA | -1.37
ATACTTTGTTTCAATAACCTGT | -0.318
TACACTAAGAAGTACTGTGGTC | -0.206
ATGCTGACAATATCTGAGCTGC | -0.739
TCCTTCAATATCTTGAAGCTGG | -0.788
TTCTTCTGAAAGCTTTAGGAGG | -0.987
TTCATCATCAAACCGATCTGGA | -0.00182

What follows are sequences tested against CYP2E1 in the same assay as above. Details: shRNA.

Sequence | sensor-assay potency score (higher = more potent)
TGTCCTTCCAGGTAGGTCCATT | -0.826
TTGATGGTGCTCCTTCACCCTT | -1.19
TTATTAAAAATGATTCCCCTGT | 0.074
AAGTAGTGTAGAAAGCTGGGAA | 0.682
TAAACAAATACATCAGCCTTAG | -0.917
TTATTGTAAAGCTGGAGCCAGG | -1.09
